Counter-ions that a name gives are not always drawn. ± gives the uncertainty stated by the source.
Tested on: FLX1
Assay: cell viability z-score within plate (CellTiter-Glo), mean of 3 biological replicates; higher = higher viability relative to plate (less growth inhibition)
Conditions: 2 µM; time (hr): 120
Experimental: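 FLX1 fibrolamellar carcinoma cells (DNAJB1-PRKACA fusion), 600 cells/well in 384-well plates, treated with a Selleck kinase inhibitor library (L1200) at 2 uM for 5 days (120 hr); viability by CellTiter-Glo. A z-score was computed within each plate and averaged over three biological replicates.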

Compound | cell viability z-score within plate
Cc1ncc(-c2ccnc(Nc3ccc(S(C)(=O)=O)cc3)n2)n1C(C)C | 0.322 ± 0.54
Cc1c(NC(=O)OC[C@@H]2COCCN2)cn2ncnc(Nc3ccc4c(cnn4Cc4cccc(F)c4)c3)c12 | -2.76 ± 1.1
O=c1ncn2nc(Sc3ccc(F)cc3F)ccc2c1-c1c(Cl)cccc1Cl | -3.62 ± 2.1
Cc1nc(NC(=O)N2CCC[C@H]2C(N)=O)sc1-c1ccnc(C(C)(C)C(F)(F)F)c1 [Alpelisib (BYL719)] | 0.524 ± 0.28
CN1CCN(c2ccc3nc(-c4c(N)c5c(F)cccc5[nH]c4=O)[nH]c3c2)CC1 [Dovitinib (TKI-258, CHIR-258)] | 0.442 ± 0.46
C[C@H]1[C@H](C)CC[C@]2(C(=O)O)CC[C@]3(C)C(=CC[C@@H]4[C@@]5(C)C[C@@H](O)[C@H](O)[C@@](C)(CO)[C@@H]5CC[C@]43C)[C@H]12 [Asiatic Acid] | 0.124 ± 0.46
CNC(=O)c1nn(C)c2c1C(C)(C)Cc1cnc(Nc3ccc(N4CCN(C)CC4)cc3)nc1-2 | 0.949 ± 0.33
CCc1cncnc1N1CCN(Cc2nc3ccc(C(F)(F)F)cc3[nH]2)CC1 | 0.164 ± 0.73
Cc1cc(Nc2cc(N3CCN(C)CC3)nc(Sc3ccc(NC(=O)C4CC4)cc3)n2)n[nH]1 [Tozasertib (VX-680, MK-0457)] | 0.324 ± 0.42
CCOC(=O)c1cnc2ccc(-c3cncc(NS(=O)(=O)c4ccccc4)c3)cn12 | 0.507 ± 0.62
COc1ccc(-c2nc(N3CCOCC3)c3sc(CN(C)c4ncc(C(=O)NO)cn4)cc3n2)cn1 | -0.258 ± 0.92
OCCn1cc(-c2cnc3nnn(Cc4ccc5ncccc5c4)c3n2)cn1 | 0.158 ± 1.6
O=c1cc(-c2cccc3c2Sc2ccccc2S3)oc(N2CCOCC2)c1 | 0.731 ± 0.28
CNC(=O)c1cc(COc2nnc(Nc3ccc(Cl)cc3)c3ccoc23)ccn1 [Telatinib] | -1.65 ± 1.2
CS(=O)(=O)c1cccc(CNc2nc(Nc3ccc4c(c3)CCC(=O)N4)ncc2C(F)(F)F)c1 | -2.81 ± 1.3
O=C(O)c1ccc(-c2c[nH]c3ncc(-c4ccccc4)cc23)cc1C1CCCC1 | -1.12 ± 1.1
CNC(=O)c1ccccc1Nc1nc(Nc2ccc(N3CCOCC3)cc2OC)ncc1Cl | 1.3 ± 1.2
CCn1c(=O)c(-c2ccc(-c3cncs3)cc2Cl)cc2cnc(Nc3ccc(N4CCN(C)CC4)cc3)nc21 | 0.491 ± 0.12
CCN1/C(=C/C(C)=O)Sc2ccc(OC)cc21 | -1.85 ± 0.92
Cc1cn(-c2cc(NC(=O)c3ccc(C)c(Nc4nccc(-c5cccnc5)n4)c3)cc(C(F)(F)F)c2)cn1 [Nilotinib (AMN-107)] | 0.322 ± 0.59

Compound | cell viability z-score within plate
CNC(=O)c1ccc(C)c(-n2c(C)cc(OCc3ccc(F)cc3F)c(Br)c2=O)c1 | 0.325 ± 0.62
CNC(=O)c1cc(Oc2ccc(NC(=O)Nc3ccc(Cl)c(C(F)(F)F)c3)cc2)ccn1 [Sorafenib] | -1.7 ± 1.3
OCCn1cc(-c2ccc3c(c2)CC/C3=N\O)c(-c2ccncc2)n1 | 0.788 ± 0.054
Cc1csc(-c2nnc(Nc3ccc(Oc4ncccc4-c4ccnc(N)n4)cc3)c3ccccc23)c1 | -0.507 ± 1.2
N[C@@H]1CCCN(c2c(/C=C3\SC(=O)NC3=O)cccc2-c2ccccc2)C1 | 0.166 ± 0.49
CNCc1ccc(-c2cc(-c3nc(-c4ccc(S(=O)(=O)C(C)C)cc4)cnc3N)on2)cc1 | 0.59 ± 0.39
Cc1cc(C)c(/C=C2\C(=O)Nc3ccccc32)[nH]1 [Semaxanib (SU5416)] | -1.17 ± 0.77
N#CC1(c2ccc(NC(=O)c3cccnc3NCc3ccncc3)cc2)CCCC1 [Apatinib] | 0.121 ± 0.33
COc1cc(CCc2cc(NC(=O)c3ccc(N4CC(C)NC(C)C4)cc3)n[nH]2)cc(OC)c1 (stereo not given) | 1.18 ± 0.41
N#Cc1c(Oc2ccc(F)c(NC(=O)Cc3cccc(C(F)(F)F)c3)c2)ccc2nc(NC(=O)C3CC3)sc12 | 0.529 ± 0.94
O=C1NC(=O)/C(=C/c2ccc3c(c2)OC(F)(F)O3)S1 | -0.962 ± 0.62
COc1ccc(-c2ccc3ncc4c(c3c2)n(-c2ccc(N3CCNCC3)c(C(F)(F)F)c2)c(=O)n4C)cn1 | 0.514 ± 0.38
Cc1c(CN2CCN(C(=O)[C@H](C)O)CC2)sc2c(N3CCOCC3)nc(-c3cnc(N)nc3)nc12 [Apitolisib (GDC-0980, RG7422)] | 0.169 ± 0.42
CS(=O)(=O)N1CCc2c(-c3cnc(N)nc3)nc(N3CCOCC3)nc21 | 0.617 ± 0.29
Cn1cc(/C=C2\C(=O)Nc3cccnc32)c2ccccc21 | 0.84 ± 0.29
O=S(=O)(c1cccc2cnccc12)N1CCCNCC1 [Fasudil (HA-1077) HCl] | 0.511 ± 0.42
C[C@]1(O)C[C@@H](c2nc(-c3ccc4ccc(-c5ccccc5)nc4c3)c3c(N)nccn32)C1 [Linsitinib (OSI-906)] | 0.624 ± 0.4
CC(C)NC[C@@H](C(=O)N1CCN(c2ncnc3c2[C@H](C)C[C@H]3O)CC1)c1ccc(Cl)cc1 [Ipatasertib (GDC-0068)] | 1.05 ± 0.14
CN1CCN(c2ccc3nc(-c4c(N)c5c(F)cccc5[nH]c4=O)[nH]c3c2)CC1 [Dovitinib (TKI-258) Dilactic Acid] | 0.322 ± 0.38
CN1CCN(S(=O)(=O)c2ccc(-c3cnc(N)c(C(=O)Nc4cccnc4)n3)cc2)CC1 | 0.448 ± 0.3

— the supplement of paper PMC9925115
